Experiments:
Test in all cases: DAPPL (digital affinity profiling via proximity ligation, sequencing); 10 mM Tris-HCl pH 7.5, 50 mM NaCl, 1 mM DTT, 4% glycerol, room temperature, 30 min; GST-TFs on glutathione beads, 16-mer random dsDNA library, 0.1% formaldehyde crosslink after washing; high values mean tight binding
GABPA = target: T1, GABPA (Homo sapiens, UniProt Q06546 1-454); settings: protein: recombinant; tags: N-terminal GST; dsDNA, one strand shown
T1 sequence: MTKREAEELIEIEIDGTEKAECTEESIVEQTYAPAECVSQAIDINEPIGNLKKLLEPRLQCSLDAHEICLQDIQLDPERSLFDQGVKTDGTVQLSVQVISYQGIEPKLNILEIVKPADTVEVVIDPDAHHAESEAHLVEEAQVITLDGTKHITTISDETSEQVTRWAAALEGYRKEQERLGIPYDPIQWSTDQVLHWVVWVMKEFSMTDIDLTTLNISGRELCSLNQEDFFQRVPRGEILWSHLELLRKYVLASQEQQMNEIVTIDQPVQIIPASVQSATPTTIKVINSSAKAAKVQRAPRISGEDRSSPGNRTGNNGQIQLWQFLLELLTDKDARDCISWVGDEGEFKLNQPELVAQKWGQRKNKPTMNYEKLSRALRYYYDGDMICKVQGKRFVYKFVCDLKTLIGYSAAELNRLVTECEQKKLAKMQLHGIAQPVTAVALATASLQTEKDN
Outline: (§1)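 Yeast served to express human transcription factors as GST fusions, which were then captured on glutathione beads and labelled with DNA barcodes. Pooled with a tag-only sample, they were incubated with 200 nmole of a 16-mer random double-stranded DNA library for 30 min at room temperature in Tris/NaCl/DTT/glycerol buffer, washed, crosslinked with 0.1% formaldehyde, ligated by proximity, amplified by PCR and sequenced. Dividing each hexamer's read frequency for a factor by its frequency for the tag-only sample gives the binding signal.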

ERG = target: T2, ERG (Homo sapiens, UniProt P11308 1-479); settings: protein: recombinant; tags: N-terminal GST; dsDNA, one strand shown
T2 sequence: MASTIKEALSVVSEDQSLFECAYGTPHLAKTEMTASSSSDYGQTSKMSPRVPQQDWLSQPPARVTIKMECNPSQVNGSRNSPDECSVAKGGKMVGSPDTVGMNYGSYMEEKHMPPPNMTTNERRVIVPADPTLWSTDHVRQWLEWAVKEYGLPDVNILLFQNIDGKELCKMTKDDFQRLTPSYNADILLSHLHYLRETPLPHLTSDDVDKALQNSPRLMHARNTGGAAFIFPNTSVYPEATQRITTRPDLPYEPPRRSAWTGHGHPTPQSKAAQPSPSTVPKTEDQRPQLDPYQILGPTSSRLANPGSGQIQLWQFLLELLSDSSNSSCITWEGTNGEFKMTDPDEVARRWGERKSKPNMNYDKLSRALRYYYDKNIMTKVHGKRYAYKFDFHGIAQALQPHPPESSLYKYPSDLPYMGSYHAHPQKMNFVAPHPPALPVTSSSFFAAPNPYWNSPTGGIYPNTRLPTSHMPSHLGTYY
Outline: as §1

ELK3 = target: T3, ELK3 (Homo sapiens, UniProt P41970 1-407); settings: protein: recombinant; tags: N-terminal GST; dsDNA, one strand shown
T3 sequence: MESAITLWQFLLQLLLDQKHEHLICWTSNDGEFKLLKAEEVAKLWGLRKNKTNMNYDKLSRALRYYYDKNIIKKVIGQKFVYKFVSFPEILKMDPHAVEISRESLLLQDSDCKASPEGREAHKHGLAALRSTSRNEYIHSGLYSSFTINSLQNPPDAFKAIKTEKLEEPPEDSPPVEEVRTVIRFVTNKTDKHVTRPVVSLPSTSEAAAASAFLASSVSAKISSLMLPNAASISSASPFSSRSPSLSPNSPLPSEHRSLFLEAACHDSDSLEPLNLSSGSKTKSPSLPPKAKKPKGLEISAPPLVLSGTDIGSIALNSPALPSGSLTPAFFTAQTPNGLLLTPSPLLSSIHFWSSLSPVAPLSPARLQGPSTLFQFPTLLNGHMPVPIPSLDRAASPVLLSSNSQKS
Outline: as §1

HSF1 = HSF1 (Homo sapiens, UniProt Q00613 1-529); settings: protein: recombinant; tags: N-terminal GST; chain copies: 3; dsDNA, one strand shown
Outline: as §1

ELK4 = target: T4, ELK4 (Homo sapiens, UniProt P28324-2 1-405); settings: protein: recombinant; tags: N-terminal GST; dsDNA, one strand shown
T4 sequence: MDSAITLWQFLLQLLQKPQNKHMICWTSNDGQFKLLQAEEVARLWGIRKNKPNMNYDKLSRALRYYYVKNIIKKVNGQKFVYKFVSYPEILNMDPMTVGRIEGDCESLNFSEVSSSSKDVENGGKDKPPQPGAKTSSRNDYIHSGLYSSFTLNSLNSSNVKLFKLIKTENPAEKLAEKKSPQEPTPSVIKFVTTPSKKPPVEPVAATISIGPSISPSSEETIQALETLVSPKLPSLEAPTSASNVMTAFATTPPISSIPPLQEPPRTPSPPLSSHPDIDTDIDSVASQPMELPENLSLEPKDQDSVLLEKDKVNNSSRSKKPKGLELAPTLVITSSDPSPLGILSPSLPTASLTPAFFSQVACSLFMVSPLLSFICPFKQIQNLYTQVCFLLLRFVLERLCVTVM
Outline: as §1

ELF3 = target: T5, ELF3 (Homo sapiens, UniProt P78545 1-371); settings: protein: recombinant; tags: N-terminal GST; dsDNA, one strand shown
T5 sequence: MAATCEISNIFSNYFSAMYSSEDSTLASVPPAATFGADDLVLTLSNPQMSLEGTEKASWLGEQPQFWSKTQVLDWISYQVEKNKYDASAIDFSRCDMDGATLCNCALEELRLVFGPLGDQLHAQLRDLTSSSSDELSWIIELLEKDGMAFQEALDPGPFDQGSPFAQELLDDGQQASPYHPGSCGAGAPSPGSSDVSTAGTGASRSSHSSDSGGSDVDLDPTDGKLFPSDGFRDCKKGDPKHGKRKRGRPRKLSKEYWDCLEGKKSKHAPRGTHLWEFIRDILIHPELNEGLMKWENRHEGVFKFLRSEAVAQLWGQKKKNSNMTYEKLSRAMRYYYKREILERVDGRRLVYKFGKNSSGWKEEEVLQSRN
Outline: as §1

CRX = CRX (Homo sapiens, UniProt O43186 1-299); settings: protein: recombinant; tags: N-terminal GST; dsDNA, one strand shown
Outline: as §1

ETV1 = ETV1 (Homo sapiens, UniProt P50549 1-477); settings: protein: recombinant; tags: N-terminal GST; dsDNA, one strand shown
Outline: as §1

ERF = target: T6, ERF (Homo sapiens, UniProt P50548 1-548); settings: protein: recombinant; tags: N-terminal GST; dsDNA, one strand shown
T6 sequence: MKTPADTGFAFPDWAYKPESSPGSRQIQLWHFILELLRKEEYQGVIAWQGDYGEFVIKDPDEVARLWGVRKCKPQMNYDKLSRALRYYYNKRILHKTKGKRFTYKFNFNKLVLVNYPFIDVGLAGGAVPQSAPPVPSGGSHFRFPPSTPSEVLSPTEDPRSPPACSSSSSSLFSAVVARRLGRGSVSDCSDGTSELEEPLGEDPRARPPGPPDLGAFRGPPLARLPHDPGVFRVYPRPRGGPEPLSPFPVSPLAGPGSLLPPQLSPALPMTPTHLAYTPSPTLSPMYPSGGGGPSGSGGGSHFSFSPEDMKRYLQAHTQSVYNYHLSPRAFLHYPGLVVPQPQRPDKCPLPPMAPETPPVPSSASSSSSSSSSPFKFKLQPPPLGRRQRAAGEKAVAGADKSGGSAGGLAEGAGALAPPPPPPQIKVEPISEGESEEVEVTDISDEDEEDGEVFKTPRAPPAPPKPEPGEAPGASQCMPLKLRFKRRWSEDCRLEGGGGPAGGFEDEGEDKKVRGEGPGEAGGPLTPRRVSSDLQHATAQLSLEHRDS
Outline: as §1

ETS2 = target: T7, ETS2 (Homo sapiens, UniProt P15036 1-469); settings: protein: recombinant; tags: N-terminal GST; dsDNA, one strand shown
T7 sequence: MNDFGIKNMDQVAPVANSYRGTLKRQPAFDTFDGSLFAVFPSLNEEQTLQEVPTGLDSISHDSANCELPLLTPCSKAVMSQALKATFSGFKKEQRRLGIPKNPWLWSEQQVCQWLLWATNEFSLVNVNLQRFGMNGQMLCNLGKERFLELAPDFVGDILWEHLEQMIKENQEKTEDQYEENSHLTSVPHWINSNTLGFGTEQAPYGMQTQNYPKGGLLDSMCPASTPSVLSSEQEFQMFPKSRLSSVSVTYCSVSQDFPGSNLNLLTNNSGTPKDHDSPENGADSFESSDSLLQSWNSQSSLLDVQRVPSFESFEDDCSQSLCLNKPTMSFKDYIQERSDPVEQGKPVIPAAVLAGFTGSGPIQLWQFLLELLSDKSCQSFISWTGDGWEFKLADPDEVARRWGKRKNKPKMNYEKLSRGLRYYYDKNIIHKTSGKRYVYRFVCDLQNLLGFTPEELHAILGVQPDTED
Outline: as §1

ETV7 = target: T8, ETV7 (Homo sapiens, UniProt Q9Y603 1-341); settings: protein: recombinant; tags: N-terminal GST; dsDNA, one strand shown
T8 sequence: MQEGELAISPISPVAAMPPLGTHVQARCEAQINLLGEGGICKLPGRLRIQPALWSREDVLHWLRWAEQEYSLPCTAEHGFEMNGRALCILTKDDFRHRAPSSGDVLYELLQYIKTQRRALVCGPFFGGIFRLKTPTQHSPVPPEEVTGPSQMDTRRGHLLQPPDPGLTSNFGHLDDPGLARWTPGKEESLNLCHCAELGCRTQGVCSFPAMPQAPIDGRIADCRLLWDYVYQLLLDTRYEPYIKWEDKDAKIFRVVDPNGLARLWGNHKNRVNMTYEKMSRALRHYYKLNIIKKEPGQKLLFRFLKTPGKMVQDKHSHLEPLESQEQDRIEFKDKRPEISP
Outline: as §1

ELF5 = target: T9, ELF5 (Homo sapiens, UniProt Q9UKW6-2 1-255); settings: protein: recombinant; tags: N-terminal GST; dsDNA, one strand shown
T9 sequence: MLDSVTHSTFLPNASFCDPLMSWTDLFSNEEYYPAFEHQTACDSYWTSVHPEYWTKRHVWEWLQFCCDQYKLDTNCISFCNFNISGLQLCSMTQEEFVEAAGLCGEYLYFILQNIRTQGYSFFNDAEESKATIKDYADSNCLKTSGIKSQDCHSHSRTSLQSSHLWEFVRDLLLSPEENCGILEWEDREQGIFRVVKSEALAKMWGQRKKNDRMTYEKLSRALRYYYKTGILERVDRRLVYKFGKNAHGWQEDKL
Outline: as §1

ELF1 = ELF1 (Homo sapiens, UniProt P32519 1-619); settings: protein: recombinant; tags: N-terminal GST; dsDNA, one strand shown
Outline: as §1

EHF = target: T10, EHF (Homo sapiens, UniProt Q9NZC4 1-300); settings: protein: recombinant; tags: N-terminal GST; dsDNA, one strand shown
T10 sequence: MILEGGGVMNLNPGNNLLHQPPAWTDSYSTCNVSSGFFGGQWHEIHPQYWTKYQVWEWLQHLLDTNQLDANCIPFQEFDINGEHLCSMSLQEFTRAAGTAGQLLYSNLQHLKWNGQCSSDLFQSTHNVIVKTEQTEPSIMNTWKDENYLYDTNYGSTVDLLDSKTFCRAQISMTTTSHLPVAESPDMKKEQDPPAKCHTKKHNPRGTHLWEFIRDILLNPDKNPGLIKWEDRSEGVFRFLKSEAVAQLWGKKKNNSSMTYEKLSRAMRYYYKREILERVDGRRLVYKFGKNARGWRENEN
Outline: as §1

SPI1 = SPI1 (Homo sapiens, UniProt P17947 1-270); settings: protein: recombinant; tags: N-terminal GST; dsDNA, one strand shown
Outline: as §1

FEV = target: T11, FEV (Homo sapiens, UniProt Q99581 1-238); settings: protein: recombinant; tags: N-terminal GST; dsDNA, one strand shown
T11 sequence: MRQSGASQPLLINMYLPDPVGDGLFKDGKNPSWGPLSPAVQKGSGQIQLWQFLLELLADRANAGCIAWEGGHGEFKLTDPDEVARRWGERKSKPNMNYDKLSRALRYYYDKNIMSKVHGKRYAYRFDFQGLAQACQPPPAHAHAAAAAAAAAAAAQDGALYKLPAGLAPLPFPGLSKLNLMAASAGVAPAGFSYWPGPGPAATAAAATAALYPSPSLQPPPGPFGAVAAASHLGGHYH
Outline: as §1

ELF4 = ELF4 (Homo sapiens, UniProt Q99607 1-663); settings: protein: recombinant; tags: N-terminal GST; dsDNA, one strand shown
Outline: as §1

ETV6 = ETV6 (Homo sapiens, UniProt P41212 1-452); settings: protein: recombinant; tags: N-terminal GST; dsDNA, one strand shown
Outline: as §1

HSF1, sequence (Q00613 whole entry): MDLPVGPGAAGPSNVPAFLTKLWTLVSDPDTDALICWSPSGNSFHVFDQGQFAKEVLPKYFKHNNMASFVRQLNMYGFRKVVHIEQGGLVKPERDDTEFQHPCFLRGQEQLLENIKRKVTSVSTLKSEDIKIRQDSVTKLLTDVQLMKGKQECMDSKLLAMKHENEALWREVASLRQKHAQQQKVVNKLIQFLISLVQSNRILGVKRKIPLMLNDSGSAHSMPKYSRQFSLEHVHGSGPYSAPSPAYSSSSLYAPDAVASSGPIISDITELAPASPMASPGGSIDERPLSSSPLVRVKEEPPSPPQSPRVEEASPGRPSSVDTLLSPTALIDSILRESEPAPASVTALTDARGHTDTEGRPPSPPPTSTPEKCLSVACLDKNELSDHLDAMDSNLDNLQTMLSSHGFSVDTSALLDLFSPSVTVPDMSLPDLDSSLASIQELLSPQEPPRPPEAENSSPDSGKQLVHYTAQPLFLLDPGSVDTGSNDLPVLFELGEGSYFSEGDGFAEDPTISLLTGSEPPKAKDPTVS
CRX, sequence (O43186 whole entry): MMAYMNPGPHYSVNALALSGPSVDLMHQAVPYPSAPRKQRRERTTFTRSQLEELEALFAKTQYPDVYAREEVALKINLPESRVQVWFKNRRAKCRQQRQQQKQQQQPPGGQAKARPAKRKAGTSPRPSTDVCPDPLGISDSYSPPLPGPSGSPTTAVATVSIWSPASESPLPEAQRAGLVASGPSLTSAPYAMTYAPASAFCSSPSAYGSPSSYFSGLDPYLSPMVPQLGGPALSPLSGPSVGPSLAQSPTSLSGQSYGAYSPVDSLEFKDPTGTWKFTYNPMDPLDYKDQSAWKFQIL
ELF1, sequence (P32519 whole entry): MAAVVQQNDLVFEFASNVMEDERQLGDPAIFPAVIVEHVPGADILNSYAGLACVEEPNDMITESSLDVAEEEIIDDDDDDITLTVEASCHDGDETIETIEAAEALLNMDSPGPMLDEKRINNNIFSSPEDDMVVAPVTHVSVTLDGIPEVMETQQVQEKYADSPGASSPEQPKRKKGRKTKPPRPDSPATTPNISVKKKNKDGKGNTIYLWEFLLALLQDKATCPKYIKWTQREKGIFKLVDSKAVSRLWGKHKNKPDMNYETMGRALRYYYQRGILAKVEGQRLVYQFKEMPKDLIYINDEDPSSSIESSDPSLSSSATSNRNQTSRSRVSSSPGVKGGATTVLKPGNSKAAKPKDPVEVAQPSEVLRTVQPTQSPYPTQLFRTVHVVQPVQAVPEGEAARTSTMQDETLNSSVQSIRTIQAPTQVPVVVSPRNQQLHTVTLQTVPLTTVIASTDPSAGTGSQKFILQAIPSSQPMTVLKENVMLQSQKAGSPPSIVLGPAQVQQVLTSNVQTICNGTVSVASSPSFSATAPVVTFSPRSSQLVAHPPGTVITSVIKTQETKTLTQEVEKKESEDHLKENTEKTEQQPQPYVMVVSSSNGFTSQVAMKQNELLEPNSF
ETV6, sequence (P41212 whole entry): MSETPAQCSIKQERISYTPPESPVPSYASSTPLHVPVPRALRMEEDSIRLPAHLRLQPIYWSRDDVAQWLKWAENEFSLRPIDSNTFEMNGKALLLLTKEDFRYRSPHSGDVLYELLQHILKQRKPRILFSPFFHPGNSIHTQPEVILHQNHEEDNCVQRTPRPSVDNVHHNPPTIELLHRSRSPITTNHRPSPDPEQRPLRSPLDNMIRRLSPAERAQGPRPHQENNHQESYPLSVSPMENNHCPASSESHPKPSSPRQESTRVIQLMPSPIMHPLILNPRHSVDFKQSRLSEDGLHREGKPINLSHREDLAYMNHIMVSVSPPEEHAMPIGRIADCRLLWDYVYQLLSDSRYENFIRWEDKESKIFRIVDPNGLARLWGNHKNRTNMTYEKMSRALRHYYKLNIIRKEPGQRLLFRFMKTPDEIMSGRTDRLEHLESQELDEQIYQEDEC
ETV1, sequence (P50549 whole entry): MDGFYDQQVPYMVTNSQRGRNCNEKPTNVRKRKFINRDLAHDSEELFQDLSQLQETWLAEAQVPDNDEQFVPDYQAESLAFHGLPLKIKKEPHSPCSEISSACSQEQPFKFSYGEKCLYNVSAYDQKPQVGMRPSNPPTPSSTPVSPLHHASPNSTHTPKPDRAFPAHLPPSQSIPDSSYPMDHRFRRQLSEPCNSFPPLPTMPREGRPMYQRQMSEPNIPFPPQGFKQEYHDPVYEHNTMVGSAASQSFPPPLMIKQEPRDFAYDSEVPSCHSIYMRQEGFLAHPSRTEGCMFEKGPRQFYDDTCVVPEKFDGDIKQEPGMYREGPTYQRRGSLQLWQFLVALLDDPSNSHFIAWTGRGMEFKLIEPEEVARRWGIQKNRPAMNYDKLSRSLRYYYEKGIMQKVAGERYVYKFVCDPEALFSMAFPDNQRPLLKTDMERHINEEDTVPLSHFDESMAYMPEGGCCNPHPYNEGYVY
ELF4, sequence (Q99607 whole entry): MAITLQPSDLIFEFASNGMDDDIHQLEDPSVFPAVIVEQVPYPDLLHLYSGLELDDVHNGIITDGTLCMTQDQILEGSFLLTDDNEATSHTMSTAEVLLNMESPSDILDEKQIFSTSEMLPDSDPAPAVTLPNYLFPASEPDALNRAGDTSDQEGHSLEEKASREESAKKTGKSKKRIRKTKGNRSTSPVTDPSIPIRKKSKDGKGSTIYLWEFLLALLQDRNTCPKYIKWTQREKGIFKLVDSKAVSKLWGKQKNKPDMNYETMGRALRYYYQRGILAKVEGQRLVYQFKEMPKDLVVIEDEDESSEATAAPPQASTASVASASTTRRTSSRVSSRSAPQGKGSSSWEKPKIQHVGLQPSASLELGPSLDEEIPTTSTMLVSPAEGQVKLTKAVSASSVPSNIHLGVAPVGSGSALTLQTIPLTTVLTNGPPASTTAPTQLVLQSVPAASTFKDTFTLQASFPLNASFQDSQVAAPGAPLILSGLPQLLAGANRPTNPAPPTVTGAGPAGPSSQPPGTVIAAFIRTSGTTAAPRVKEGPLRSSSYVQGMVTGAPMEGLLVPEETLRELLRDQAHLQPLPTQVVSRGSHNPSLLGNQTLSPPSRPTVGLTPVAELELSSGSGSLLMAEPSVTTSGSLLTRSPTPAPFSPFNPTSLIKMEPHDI

Sequence | binding signal (GABPA) | binding signal (ERG) | binding signal (ELK3) | binding signal (HSF1) | binding signal (ELK4) | binding signal (ELF3) | binding signal (CRX) | binding signal (ETV1) | binding signal (ERF) | binding signal (ETS2) | binding signal (ETV7) | binding signal (ELF5) | binding signal (ELF1) | binding signal (EHF) | binding signal (SPI1) | binding signal (FEV) | binding signal (ELF4) | binding signal (ETV6)
AGGCTT | 1.02 fold enrichment (6-mer frequency, TF over GST control) | 1.04 fold enrichment (6-mer frequency, TF over GST control) | 1.05 fold enrichment (6-mer frequency, TF over GST control) | 1.24 fold enrichment (6-mer frequency, TF over GST control) | 1.02 fold enrichment (6-mer frequency, TF over GST control) | 1.11 fold enrichment (6-mer frequency, TF over GST control) | 1.74 fold enrichment (6-mer frequency, TF over GST control) | 1 fold enrichment (6-mer frequency, TF over GST control) | 1.02 fold enrichment (6-mer frequency, TF over GST control) | 1.04 fold enrichment (6-mer frequency, TF over GST control) | 1.08 fold enrichment (6-mer frequency, TF over GST control) | 1.02 fold enrichment (6-mer frequency, TF over GST control) |  |  |  |  |  | 
CGAATG | 1.12 fold enrichment (6-mer frequency, TF over GST control) |  | 1.01 fold enrichment (6-mer frequency, TF over GST control) | 1.5 fold enrichment (6-mer frequency, TF over GST control) | 1.07 fold enrichment (6-mer frequency, TF over GST control) | 1.12 fold enrichment (6-mer frequency, TF over GST control) |  |  | 1.02 fold enrichment (6-mer frequency, TF over GST control) | 1.14 fold enrichment (6-mer frequency, TF over GST control) | 1.08 fold enrichment (6-mer frequency, TF over GST control) |  | 1.05 fold enrichment (6-mer frequency, TF over GST control) | 1.05 fold enrichment (6-mer frequency, TF over GST control) | 1.03 fold enrichment (6-mer frequency, TF over GST control) | 1.01 fold enrichment (6-mer frequency, TF over GST control) | 1.13 fold enrichment (6-mer frequency, TF over GST control) | 1.11 fold enrichment (6-mer frequency, TF over GST control)
